In PubChem BioAssay (Tox21):
Values joined by “and” are separate entries in the source; they are usually repeats but may differ in a detail not shown here. Equal values may be shown once. Inconclusive results are not listed. Entries that show only a call come without a potency. A structure can be active in one record and inactive in another. Active and inactive are the calls of the source. The call rests on the fitted dose curve; in most records, active means well fitted curve in the direction sought with a large enough effect in the repeat runs; inconclusive means weak or mixed curves; inactive means no such curve, though single readings can be large; an effect the other way counts as inactive or inconclusive.

Key:
[1] = Caspase-3/7 induction in HepG2 cells by small molecules, qHTS assay (AID 1346978); further: nearly all actives have a fitted effect of over 15% in size; further: potency means the concentration at half of the fitted maximal effect
Summary of the method: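 Wild-type HepG2 cells (2,000/well) were settled 5 h at 37 C, 5% CO2, then exposed to compounds in DMSO for 17 h. Caspase-3/7 activity was read by luminescence 30 min after adding Caspase-Glo 3/7 reagent at room temperature.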

[2] = Caspase-3/7 induction in CHO-K1 cells by small molecules, qHTS cell viability counter screen (AID 1346979); further: nearly all actives have a fitted effect of over 35% in size; further: potency means the concentration at half of the fitted maximal effect
Summary of the method: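 Following a 5hr settling period, CHO-K1 cells at 1,500 per well received DMSO-dissolved compounds. Cell viability was quantified 16hr later by CellTiter-Fluor fluorescence, measured after 1hr with reagent at 37C.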

[3] = Caspase-3/7 induction in CHO-K1 cells by small molecules, qHTS assay (AID 1346980); further: nearly all actives have a fitted effect of over 15% in size
Summary of the method: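 Wild-type cells were seeded at 1,500 per well and settled 5 hr at 37 C, 5% CO2, then exposed to DMSO-dissolved compounds for 17 hr. Caspase-Glo 3/7 reagent was added, and luminescence was read after 30min at room temperature.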

[4] = Caspase-3/7 induction in HepG2 cells by small molecules, qHTS cell viability counter screen (AID 1346981); further: nearly all actives have a fitted effect of over 30% in size; further: potency means the concentration at half of the fitted maximal effect
Summary of the method: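 In this quantitative HTS counter screen, compounds delivered in DMSO were left on unmodified HepG2 cells for 16 hr at 37 C. Viability was then determined fluorometrically with CellTiter-Fluor, in parallel with caspase-3/7 induction in the same wells.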

[5] = biological target: Nuclear receptor subfamily 1 group I member 2 (Homo sapiens) (UniProt O75469); experiment: Human pregnane X receptor (PXR) small molecule agonists, qHTS assay (AID 1346982); further: nearly all actives have a fitted effect of over 35% in size; further: potency means the concentration at half of the fitted maximal effect
Summary of the method: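 Reporter HepG2 cells expressing PXR-Luc are cultured in charcoal-stripped FBS (5%), treated with compounds for 24 hr at 37 C, and assayed by ONE-Glo luminescence after 30 min at room temperature.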

[6] = biological target: Cytochrome P450 2D6 (Homo sapiens) (UniProt P10635); experiment: Cytochrome P450 Family 2 Subfamily D Member 6 (CYP2D6) small molecule antagonists: luciferase reporter qHTS assay (AID 1671196); further: nearly all actives have a fitted effect of over 50% in size; further: potency means the concentration at half of the fitted maximal effect
Summary of the method: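 Test chemicals meet CYP2D6 plus proluciferin substrate (10 min, RT); NADPH regenerating solution then drives turnover for 1 h. Detection reagent halts the reaction; luminescence measured after 20 min.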

[7] = biological target: Nuclear receptor subfamily 1 group I member 2 (Rattus norvegicus) (UniProt Q9R1A7); experiment: Rat pregnane X receptor (rPXR) activation by small molecules, qHTS assay (AID 1346983); conditions: rPXR luciferase reporter cells, One-Glo luminescence, 24 h; max activation: stronger effect = higher value; further: nearly all actives have a fitted effect of over 20% in size; further: potency means the concentration at half of the fitted maximal effect
Summary of the method: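 Cell-based rPXR luciferase reporter assay, 2,000 cells per well, rested 5hr at 37 C before compound addition in DMSO, then 24 hr at 37 C. One-Glo reagent was added and luminescence read after 30 min at room temperature.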

[8] = biological target: Cytochrome P450 2C19 (Homo sapiens) (UniProt P33261); experiment: Cytochrome P450 Family 2 Subfamily C Member 19 (CYP2C19) small molecule antagonists: luciferase reporter qHTS assay (AID 1671197); further: nearly all actives have a fitted effect of over 65% in size; further: potency means the concentration at half of the fitted maximal effect
Summary of the method: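 Luminescent readout of CYP2C19 activity: luciferin product detected 20 min after adding detection reagent. Before that, compound and enzyme-substrate mix preincubated 10 min at room temperature; NADPH-regenerating system started a 1 h, 37C reaction. Ketoconazole as positive control.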

[9] = biological target: Nuclear receptor subfamily 1 group I member 2 (Homo sapiens) (UniProt O75469); experiment: CYP3A4 induction through human pregnane X receptor (PXR) by small molecules, qHTS assay (AID 1346984); further: nearly all actives have a fitted effect of over 40% in size
Summary of the method: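 Induction measured in HepG2-based DPX-2 cells co-expressing human PXR and a CYP3A4 promoter-driven luciferase. After a 24-hour compound exposure, cells received CYP3A4 luciferin substrate at 3uM final for 3 hours, and light output was then recorded.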

[10] = biological target: Nuclear receptor subfamily 1 group I member 2 (Homo sapiens) (UniProt O75469); experiment: Human pregnane X receptor (PXR) activation by small molecules, qHTS assay (AID 1346985); further: nearly all actives have a fitted effect of over 40% in size
Summary of the method: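 DPX-2 cells (HepG2 co-transfected with a PXR response element and a CYP3A4-promoter luciferase construct) were seeded at 2,000 per well, rested 5 hr at 37C, then exposed to DMSO-dissolved compounds for 24 hr. Activation was read as luciferase luminescence.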

Chain of Nuclear receptor subfamily 1 group I member 2 (Rattus norvegicus) (Q9R1A7 whole entry, looked up): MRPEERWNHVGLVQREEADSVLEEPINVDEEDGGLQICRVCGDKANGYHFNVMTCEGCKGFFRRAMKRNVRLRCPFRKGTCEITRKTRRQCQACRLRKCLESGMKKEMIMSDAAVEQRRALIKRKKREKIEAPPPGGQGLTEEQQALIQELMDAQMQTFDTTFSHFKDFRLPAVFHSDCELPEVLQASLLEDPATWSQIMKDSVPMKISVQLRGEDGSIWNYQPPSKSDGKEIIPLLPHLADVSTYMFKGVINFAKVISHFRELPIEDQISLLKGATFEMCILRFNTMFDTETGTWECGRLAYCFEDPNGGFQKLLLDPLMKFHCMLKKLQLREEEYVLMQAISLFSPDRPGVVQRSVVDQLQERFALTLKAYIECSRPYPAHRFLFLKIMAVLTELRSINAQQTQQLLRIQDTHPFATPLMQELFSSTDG
Chain of Cytochrome P450 2D6 (Homo sapiens) (P10635 whole entry, looked up): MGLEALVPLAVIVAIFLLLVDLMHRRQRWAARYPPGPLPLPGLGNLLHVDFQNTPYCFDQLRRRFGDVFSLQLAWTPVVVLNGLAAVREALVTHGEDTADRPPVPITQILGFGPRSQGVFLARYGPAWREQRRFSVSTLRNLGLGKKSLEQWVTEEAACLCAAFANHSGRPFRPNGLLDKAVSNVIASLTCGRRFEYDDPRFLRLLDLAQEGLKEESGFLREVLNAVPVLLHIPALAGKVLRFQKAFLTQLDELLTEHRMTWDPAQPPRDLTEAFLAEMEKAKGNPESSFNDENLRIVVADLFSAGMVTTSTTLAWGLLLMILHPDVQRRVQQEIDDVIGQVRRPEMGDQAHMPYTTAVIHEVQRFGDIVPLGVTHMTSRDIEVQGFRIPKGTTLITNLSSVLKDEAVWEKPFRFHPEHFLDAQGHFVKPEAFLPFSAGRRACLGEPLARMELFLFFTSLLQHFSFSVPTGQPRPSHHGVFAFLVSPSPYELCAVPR
Chain of Cytochrome P450 2C19 (Homo sapiens) (P33261 whole entry, looked up): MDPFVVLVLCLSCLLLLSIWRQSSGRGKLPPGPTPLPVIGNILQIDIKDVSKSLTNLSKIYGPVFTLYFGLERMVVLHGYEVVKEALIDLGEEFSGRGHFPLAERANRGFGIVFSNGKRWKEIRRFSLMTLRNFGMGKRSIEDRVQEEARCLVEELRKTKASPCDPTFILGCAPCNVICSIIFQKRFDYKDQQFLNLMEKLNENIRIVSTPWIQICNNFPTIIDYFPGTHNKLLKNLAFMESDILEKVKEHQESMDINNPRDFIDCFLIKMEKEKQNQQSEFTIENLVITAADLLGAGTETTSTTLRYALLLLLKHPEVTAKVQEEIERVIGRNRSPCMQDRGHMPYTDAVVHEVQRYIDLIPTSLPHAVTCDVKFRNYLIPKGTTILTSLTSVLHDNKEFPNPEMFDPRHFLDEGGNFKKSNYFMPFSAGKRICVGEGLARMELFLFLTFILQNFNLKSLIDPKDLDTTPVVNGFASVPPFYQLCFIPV
Chain of Nuclear receptor subfamily 1 group I member 2 (Homo sapiens) (O75469 whole entry, looked up): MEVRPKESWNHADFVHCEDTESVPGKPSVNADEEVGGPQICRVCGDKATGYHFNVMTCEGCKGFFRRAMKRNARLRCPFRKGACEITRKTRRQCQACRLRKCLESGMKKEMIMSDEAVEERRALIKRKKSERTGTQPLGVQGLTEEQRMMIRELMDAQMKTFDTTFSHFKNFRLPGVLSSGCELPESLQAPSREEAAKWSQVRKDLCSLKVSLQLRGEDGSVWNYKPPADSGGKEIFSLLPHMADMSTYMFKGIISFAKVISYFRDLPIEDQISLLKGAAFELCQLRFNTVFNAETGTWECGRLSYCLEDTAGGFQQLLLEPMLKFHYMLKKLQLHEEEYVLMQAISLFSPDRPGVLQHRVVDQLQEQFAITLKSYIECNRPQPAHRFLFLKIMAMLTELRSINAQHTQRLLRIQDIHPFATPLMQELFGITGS

SMILES	Potency [1]	Potency [2]	Potency [3]	Potency [4]	Potency [5]	Potency [6]	max activation [7]	Potency [8]	Potency [9]	Potency [10]	Potency [7]
CC(=O)Oc1ccc(C(c2ccc(OC(C)=O)cc2)c2ccccn2)cc1	inactive	inactive	inactive	inactive	54.2 µM (active) and inactive	35.4 µM (active) and inactive					
O=C(CCCN1CCC(O)(c2ccc(Cl)cc2)CC1)c1ccc(F)cc1	54.5 µM (active) and inactive	61.1 µM (active) and inactive		48.6 µM (active) and inactive							
C=C[C@H]1CN2CC[C@H]1C[C@@H]2[C@@H](O)c1ccnc2ccc(OC)cc12	inactive	inactive	inactive	inactive			-2.45% (inactive)				
CCCCCC=O	inactive	inactive	inactive	inactive	inactive	inactive		inactive			
CCC/C=C/C=O	inactive	inactive		inactive	inactive						
COc1ccc(-c2coc3cc(O)cc(O)c3c2=O)cc1	inactive	69.1 µM (active)	inactive		30.9 µM (active) and 30.6 µM (active)	45.2 µM (active)		20.2 µM (active) and 28.3 µM (active)			
Oc1ccc(C(c2ccc(O)cc2)C(Cl)(Cl)Cl)cc1	inactive	54.5 µM (active)	inactive		inactive and 61.1 µM (active)	inactive		17.8 µM (active) and 20 µM (active)			
Brc1nc2ccccc2s1	inactive	inactive	inactive	inactive	60.9 µM (active)	inactive		35.5 µM (active) and inactive			
CC1=CC(C)(C)Nc2ccccc21	inactive	inactive	inactive	inactive	8.41 µM (active)	inactive		75.6 µM (active)			
CCCOCCO	inactive	inactive		inactive	inactive	inactive		inactive			
CC(C)=CCO	inactive	inactive		inactive	62.6 µM (active) and inactive	inactive					
CC/C(=C(/CC)c1ccc(O)cc1)c1ccc(O)cc1	inactive	60.6 µM (active) and 61.1 µM (active) and 26.6 µM (active)		inactive			5.39% (inactive)				
CC(=O)O[C@]1(C(C)=O)CC[C@H]2[C@@H]3C=C(C)C4=CC(=O)CC[C@]4(C)[C@H]3CC[C@@]21C	inactive	68.6 µM (active)		inactive	27.3 µM (active)	inactive		7.1 µM (active) and 6.92 µM (active)	inactive	inactive	
c1ccc2ncccc2c1	inactive	inactive		inactive	inactive	inactive		inactive			
CCO[Si](CCCNC(N)=O)(OCC)OCC	inactive	inactive		inactive	inactive	inactive		inactive and 56.4 µM (active)			
Cc1ccc(C(C)(C)C)c(O)c1		66.4 µM (active)		inactive	inactive	inactive					
CCOC(=O)C(C)Oc1ccc(Oc2cnc3cc(Cl)ccc3n2)cc1 (stereo not drawn)	inactive	inactive		inactive	inactive	32.5 µM (active)					
Nc1ccc2c(O)cc(S(=O)(=O)O)cc2c1	inactive	48.6 µM (active) and 19.3 µM (active)		27.3 µM (active) and 21.7 µM (active)	30.7 µM (active)	35.6 µM (active) and 71 µM (active)		79.8 µM (active) and 50.2 µM (active)			
c1ccc2c(c1)ccc1cc3c(ccc4ccccc43)cc12	inactive	inactive		inactive	3.03 µM (active) and 1.71 µM (active)	inactive		inactive			
Cc1ccc(S(=O)(=O)O)cc1C	inactive	inactive		inactive	inactive	inactive	-0.712% (inactive)	inactive	inactive	inactive	
CC(C)[N+](C)(CCOC(=O)C1c2ccccc2Oc2ccccc21)C(C)C	inactive	inactive		inactive	inactive	100 nM (active) and 195 nM (active)	0.826% (inactive)	inactive	inactive	inactive	
C1CN(SSN2CCOCC2)CCO1	inactive	30.3 µM (active) and 48.6 µM (active)		inactive	61.1 µM (active)	78.9 µM (active) and 31.7 µM (active)		35.2 µM (active) and 35.6 µM (active)			
CCCN1C=CN(C)C1	inactive	inactive		inactive	inactive	inactive					
CCCCCCCC/C=C\CCCCCCCC(=O)O	inactive	inactive		inactive	inactive	inactive	-0.693% (inactive)	71.4 µM (active) and inactive	inactive	inactive	
ClC/C=C/CCl	inactive	inactive		inactive	inactive	62.8 µM (active) and inactive					
C=C[C@@]1(C)CC(=O)[C@]2(O)[C@@]3(C)[C@@H](O)CCC(C)(C)[C@@H]3[C@H](O)[C@H](OC(C)=O)[C@@]2(C)O1	inactive	68.6 µM (active)		inactive		63.3 µM (active) and inactive					5.01 µM (active)
COc1cc([C@H]2Oc3cc([C@H]4Oc5cc(O)cc(O)c5C(=O)[C@@H]4O)ccc3O[C@@H]2CO)ccc1O	inactive	60.9 µM (active) and inactive		60.9 µM (active) and inactive	60.9 µM (active) and inactive		-6.88% (inactive)	inactive	inactive	inactive	
